Measurements: PubChem BioAssay AID1159580 (chemical genetic matrix, 2015)
Screen size: about 5,500 compounds; about 2,000 (36%) were called active. Another 18% or so got no clear call; they are omitted. Cut-off read from the data, not from the text of the source: active = normalized growth mostly below about 0.91 (no sharp cut-off); inconclusive = no clear call, values can overlap the other calls; inactive = mostly above about 0.92. Some of the results follow.

Assay: chemical genetic growth profiling, strain panel (AID 1159580);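 note: tested at 20 µM; growth read once vehicle control cultures reached saturation at 30 °C; 1 = growth at the plate median or of vehicle wells; lower values mean less growth of the strain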
Conditions: growth OD

Measured: normalized growth

CCOC(N)=O
inactive: S. cerevisiae deletion strains, locus YJR075W, strain HOC1, hits give low values 1.01 | S. cerevisiae deletion strains, locus YKL009W, strain mrt4, hits give low values 1.02 | S. cerevisiae deletion strains, locus YKL068W, hits give low values 1.01 | S. cerevisiae deletion strains, locus YKL085W, strain MDH1 (second series), hits give low values 1 | S. cerevisiae deletion strains, locus YKL085W, strain MDH1, hits give low values 1 | S. cerevisiae deletion strains, locus YKL160W, strain elf1, hits give low values 0.994 | S. cerevisiae deletion strains, locus YKL190W, strain CNB1, hits give low values 1 | S. cerevisiae deletion strains, locus YKR001C, strain vps1, hits give low values 1.01 | S. cerevisiae deletion strains, locus YKR026C, strain gcn3, hits give low values 0.992 | S. cerevisiae deletion strains, locus YKR091W, strain srl3, hits give low values 0.992 | S. cerevisiae deletion strains, locus YLL001W, strain dnm1, hits give low values 1.01 | S. cerevisiae deletion strains, locus YLL026W, hits give low values 0.998 | S. cerevisiae deletion strains, locus YLL041C, strain sdh2, hits give low values 0.995 | S. cerevisiae deletion strains, locus YLR027C, strain aat2, hits give low values 0.996 | S. cerevisiae deletion strains, locus YLR039C, strain RIC1, hits give low values 1.01 | S. cerevisiae deletion strains, locus YLR058C, strain SHM2, hits give low values 1 | S. cerevisiae deletion strains, locus YLR102C, strain apc9, hits give low values 1.02 | S. cerevisiae deletion strains, locus YLR113W, strain HOG1, hits give low values 0.989 | S. cerevisiae deletion strains, locus YLR221C, strain rsa3, hits give low values 0.992 | S. cerevisiae deletion strains, locus YLR258W, strain gsy2, hits give low values 0.99 | S. cerevisiae deletion strains, locus YLR262C, strain YPT6 (second series), hits give low values 0.998 | S. cerevisiae deletion strains, locus YLR262C, strain YPT6, hits give low values 0.977 | S. cerevisiae deletion strains, locus YLR268W, strain sec22, hits give low values 1 | S. cerevisiae deletion strains, locus YLR320W, strain mms22, hits give low values 0.988 | S. cerevisiae deletion strains, locus YLR330W, strain CHS5, hits give low values 1.01 | S. cerevisiae deletion strains, locus YLR342W, strain FKS1 (second series), hits give low values 1.04 | S. cerevisiae deletion strains, locus YLR342W, strain FKS1, hits give low values 0.987 | S. cerevisiae deletion strains, locus YLR357W, strain rsc2, hits give low values 0.97 | S. cerevisiae deletion strains, locus YLR370C, strain arc18, hits give low values 0.995 | S. cerevisiae deletion strains, locus YLR371W, strain rom2, hits give low values 1.02 | S. cerevisiae deletion strains, locus YLR384C, strain iki3, hits give low values 0.999 | S. cerevisiae deletion strains, locus YLR418C, strain cdc73, hits give low values 0.996 | S. cerevisiae deletion strains, locus YML016C, strain PPZ1, hits give low values 0.997 | S. cerevisiae deletion strains, locus YML032C, strain rad52, hits give low values 1.02 | S. cerevisiae deletion strains, locus YML120C, strain ndi1, hits give low values 1.02 | S. cerevisiae deletion strains, locus YML124C, strain tub3, hits give low values 0.995 | S. cerevisiae deletion strains, locus YMR058W, strain fet3, hits give low values 1 | S. cerevisiae deletion strains, locus YMR078C, strain ctf18, hits give low values 1.01 | S. cerevisiae deletion strains, locus YMR125W, strain sto1, hits give low values 0.986 | S. cerevisiae deletion strains, locus YMR129W, hits give low values 1 | S. cerevisiae deletion strains, locus YMR205C, strain PFK2, hits give low values 0.982 | S. cerevisiae deletion strains, locus YMR223W, strain ubp8, hits give low values 1.02 | S. cerevisiae deletion strains, locus YMR231W, strain pep5, hits give low values 0.995 | S. cerevisiae deletion strains, locus YMR263W, strain SAP30, hits give low values 0.998 | S. cerevisiae deletion strains, locus YMR307W, strain GAS1, hits give low values 1.02 | S. cerevisiae deletion strains, locus YNL067W, strain RPL9B, hits give low values 0.999 | S. cerevisiae deletion strains, locus YNL071W, strain lat1, hits give low values 1.01 | S. cerevisiae deletion strains, locus YNL128W, strain TEP1, hits give low values 1.01 | S. cerevisiae deletion strains, locus YNL153C, strain GIM3, hits give low values 0.995 | S. cerevisiae deletion strains, locus YNL183C, strain NPR1, hits give low values 0.925 | S. cerevisiae deletion strains, locus YNL209W, strain ssb2, hits give low values 1 | S. cerevisiae deletion strains, locus YNL233W, strain BNI4, hits give low values 1 | S. cerevisiae deletion strains, locus YNL248C, strain rpa49, hits give low values 1 | S. cerevisiae deletion strains, locus YNL250W, strain rad50, hits give low values 1.02 | S. cerevisiae deletion strains, locus YNL271C, strain bni1, hits give low values 1.02 | S. cerevisiae deletion strains, locus YNL298W, strain CLA4, hits give low values 1.02 | S. cerevisiae deletion strains, locus YNL307C, strain MCK1, hits give low values 1.01 | S. cerevisiae deletion strains, locus YNL322C, strain KRE1 (second series), hits give low values 0.994 | S. cerevisiae deletion strains, locus YNL322C, strain KRE1, hits give low values 1 | S. cerevisiae deletion strains, locus YNR049C, strain mso1, hits give low values 1.01 | S. cerevisiae deletion strains, locus YNR052C, strain pop2, hits give low values 1.01 | S. cerevisiae deletion strains, locus YOL006C, strain TOP1, hits give low values 1 | S. cerevisiae deletion strains, locus YOL012C, strain htz1 1.41 | S. cerevisiae deletion strains, locus YOL147C, strain pex11, hits give low values 1.01 | S. cerevisiae deletion strains, locus YOR001W, strain rrp6, hits give low values 0.994 | S. cerevisiae deletion strains, locus YOR061W, strain CKA2, hits give low values 1 | S. cerevisiae deletion strains, locus YOR069W, strain VPS5, hits give low values 1 | S. cerevisiae deletion strains, locus YOR070C, strain gyp1, hits give low values 0.991 | S. cerevisiae deletion strains, locus YOR080W, strain dia2, hits give low values 0.994 | S. cerevisiae deletion strains, locus YOR083W, strain WHI5, hits give low values 1 | S. cerevisiae deletion strains, locus YOR106W, strain vam3, hits give low values 0.998 | S. cerevisiae deletion strains, locus YOR136W, strain idh2, hits give low values 1.01 | S. cerevisiae deletion strains, locus YOR144C, strain elg1, hits give low values 1.01 | S. cerevisiae deletion strains, locus YOR184W, strain ser1, hits give low values 1.01 | S. cerevisiae deletion strains, locus YOR231W, strain MKK1, hits give low values 1 | S. cerevisiae deletion strains, locus YOR265W, strain rbl2, hits give low values 0.986 | S. cerevisiae deletion strains, locus YOR270C, strain vph1, hits give low values 1 | S. cerevisiae deletion strains, locus YOR290C, strain snf2, hits give low values 0.997 | S. cerevisiae deletion strains, locus YOR316C, strain cot1, hits give low values 1.02 | S. cerevisiae deletion strains, locus YPL051W, strain arl3, hits give low values 1 | S. cerevisiae deletion strains, locus YPL055C, strain LGE1, hits give low values 0.976 | S. cerevisiae deletion strains, locus YPL078C, strain atp4, hits give low values 0.989 | S. cerevisiae deletion strains, locus YPL106C, strain sse1, hits give low values 0.969 | S. cerevisiae deletion strains, locus YPL240C, strain hsp82, hits give low values 0.995 | S. cerevisiae deletion strains, locus YPL241C, strain CIN2, hits give low values 0.992 | S. cerevisiae deletion strains, locus YPL256C, strain CLN2, hits give low values 0.987 | S. cerevisiae deletion strains, locus YPR119W, strain clb2, hits give low values 1.01 | S. cerevisiae deletion strains, locus YPR141C, strain kar3, hits give low values 1.01 | S. cerevisiae deletion strains, locus YPR163C, strain tif3, hits give low values 1.01 | S. cerevisiae deletion strains, locus YPR167C, strain met16, hits give low values 1.01 | S. cerevisiae deletion strains, strain wtn01, hits give low values 1 | S. cerevisiae strains, strain wild type, hits give low values 1.01
